# Bioassay records: PubChem BioAssay, National Center for Advancing Translational Sciences (NCATS)
# Most compounds without a hit are left out; they make up all but 7.3% or so of the library.
# Tau fluor cs = Counterscreen qHTS for Inhibitors of Tau Fibril Formation, Fluorescence Polarization; Potency, µM (highest dose often 57.7 µM), inactives show top-dose activity change, negative = decrease; actives 0.93% (n = 280,000); AID 1463, 2008; tau K18 P301L Alexa594 fluorescence, heparin fibrillization; also: nearly all actives have a fitted effect of over 55% in size
#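 Human K18 P301L tau (15 uM unlabeled plus 0.24 uM Alexa 594-labeled, final) in 100 mM sodium acetate pH 7 was mixed with compound and 20 uM heparin and incubated 6 hr at 37 C.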
# VP16 counter = VP16 counterscreen qHTS for inhibitors of ROR gamma transcriptional activity; actives 3.5% (n = 310,000); Drosophila S2 Gal4-VP16 UAS-luciferase, luminescence, 20 h; Potency, µM (top dose mostly 53.6 µM), for the others: at the highest dose activity, negative = inhibition, actives largely listed as inhibitors; AID 2546, 2010;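 also: Gal4-VP16 expression switched on by copper sulfate through the metallothionein promoter; nearly all actives have a fitted effect of over 50% in size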
# Tau ThT inhib = qHTS for Inhibitors of Tau Fibril Formation, Thioflavin T Binding; Microtubule-associated protein tau (Homo sapiens), P10636; recombinant tau K18 P301L (four-repeat tau fragment), heparin-induced fibrillization, ThT fluorescence; Potency, µM (titrated, usually from 57.4 µM), for inactives: at the highest dose activity, negative = inhibition, usual class: inhibitors; actives 2.1% (n = 270,000); also: nearly all actives have a fitted effect of over 55% in size
# Target sequence (P10636 561-689 P618L limits assumed): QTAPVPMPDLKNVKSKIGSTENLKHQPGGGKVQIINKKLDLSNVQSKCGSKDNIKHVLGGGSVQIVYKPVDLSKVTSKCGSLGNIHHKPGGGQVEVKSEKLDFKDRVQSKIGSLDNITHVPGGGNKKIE
#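 Aggregation was driven by heparin (20 uM final) acting on recombinant tau […] bearing P301L in 100 mM sodium acetate pH 7; fibrils were detected with Thioflavin T.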
# Tau fibril FP = qHTS for Inhibitors of Tau Fibril Formation, Fluorescence Polarization. Microtubule-associated protein tau (Homo sapiens), P10636. K18 P301L tau heparin fibrillization, Alexa594 FP, 6 h. Potency, µM (titrated, usually from 57.7 µM), for the others: top-dose activity, negative = inhibition, actives largely listed as inhibitors. actives 0.39% (n = 280,000). AID 1468, 2008; also: nearly all actives have a fitted effect of over 55% in size
#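 Steps: dispense K18 P301L tau (15 uM plus 0.24 uM Alexa 594 tracer, final) in pH 7 sodium acetate; add compound; add heparin (20 uM final); incubate 6 hr, 37 C; add ThT (30 uM final); after 1 hr ambient, read FP.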
# RORgamma inh = qHTS for inhibitors of ROR gamma transcriptional activity. Nuclear receptor ROR-gamma (Mus musculus), P51450. Drosophila S2 Gal4-RORgamma UAS-luciferase reporter, 20 h. Potency, µM (doses to about 53.6 µM), for the others: top-dose activity change, negative = inhibition, usual class: inhibitors. actives 5.4% (n = 310,000). AID 2551, 2010; also: nearly all actives have a fitted effect of over 60% in size
# Target sequence (P51450 whole entry, looked up, the tested form may be a part): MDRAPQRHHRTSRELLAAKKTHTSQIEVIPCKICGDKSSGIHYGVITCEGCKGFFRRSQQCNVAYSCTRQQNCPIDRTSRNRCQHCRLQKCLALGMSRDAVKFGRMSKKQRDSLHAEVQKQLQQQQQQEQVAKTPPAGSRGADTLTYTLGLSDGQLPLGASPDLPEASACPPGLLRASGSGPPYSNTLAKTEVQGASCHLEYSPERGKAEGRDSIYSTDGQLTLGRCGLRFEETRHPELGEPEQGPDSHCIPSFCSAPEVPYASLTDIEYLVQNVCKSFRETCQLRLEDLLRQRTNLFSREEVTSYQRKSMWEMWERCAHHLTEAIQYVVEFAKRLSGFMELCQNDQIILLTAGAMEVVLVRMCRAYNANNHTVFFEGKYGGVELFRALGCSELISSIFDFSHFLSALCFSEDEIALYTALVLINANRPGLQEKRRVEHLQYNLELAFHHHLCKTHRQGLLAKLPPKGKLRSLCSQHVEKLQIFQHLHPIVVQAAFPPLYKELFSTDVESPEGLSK
#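 Schneider cells (Drosophila), stable Gal4 DBD–ROR gamma + UAS-luc; 1 hr cmpd preincubation; Cu2+ induction 700 uM final; 20 hr ambient; luminescence.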
# An asterisk follows results filed as active; ? = inconclusive; . = not tested or not shown; [ ] = dose if it differs, or a comment. Calls follow the shape of the dose curve; as a rule, active = well fitted curve in the direction sought with a large enough effect; inconclusive = small, poorly fitted or top-dose-only effect, or another doubt; inactive = no such curve, though single readings can be large; an effect the other way counts as inactive or inconclusive. % is scaled to controls: 0 for no effect and ±100 for the full control effect; potency is read from the fitted curve at half-maximal effect.
SMILES,Tau fluor cs,VP16 counter,Tau ThT inhib,Tau fibril FP,RORgamma inh
Cc1ccc(NC(=S)N2CCC(c3nc4ccccc4s3)CC2)cc1C,-19.6%,11.2µM*,-7.3%,5.3%,4.47µM*
COc1cc(C(c2c(C)[nH][nH]c2=O)c2c(C)[nH][nH]c2=O)ccc1OC(=O)c1cccc(C)c1,-29.6%,.,?,-5.2%,.
Cc1cc(C(=O)N/N=C/c2c(C)n(C)c3ccccc23)n[nH]1,-7.2%,0.3%,?,4.9%,5.7%
CCc1ccc2c(c1)c(=O)c(C(=O)c1ccc(C)cc1)cn2CC(=O)Nc1ccc2c(c1)OCCO2,-21.4%,.,6.8%,-19.4%,.
O=C(O)c1ccc(/C=N/NC(=O)c2ccc3c(c2)OCCO3)cc1,.,-26.5%,.,.,?
C=CCN(CC=C)C(=S)NC(=O)c1ccc([N+](=O)[O-])cc1,-7.0%,0.126µM*,-7.9%,1.3%,0.126µM*
Cc1nc(N(C)C)c2sc(=S)n(Cc3ccccc3)c2n1,-12.0%,14.6%,2.1%,-2.2%,-29.1%
CCCOc1ccc(-c2cc(C(F)(F)F)c(C#N)c(SCCC(=O)O)n2)cc1,-1.4%,.,-16.3%,0.8%,.
c1ccc2[nH]c(NC3=NCCC3)nc2c1,8.2%,11.2µM*,6.0%,6.8%,2.82µM*
O=C(CSc1nnc(Cc2cccs2)n1Cc1ccco1)Nc1cccc(Cl)c1,-16.3%,11.2µM*,-3.0%,-6.7%,?
COc1ccc2oc(=O)c(-c3csc(Nc4cccc(O)c4)n3)cc2c1,6.31µM*[quencher],-15.1%,12.6µM*,-3.9%,40.8%
COc1ccc(C2=C/C(=C\c3cccc(OC(C)=O)c3)C(=O)O2)cc1,-6.3%,?,-15.8%,-6.9%,7.08µM*
COc1ccc(CC(=O)N2CCN(c3ccccc3F)CC2)cc1OC,.,-19.8%,.,.,?
C/C(=N\NC(=O)c1cc(O)cc(O)c1)c1ccc(NC(=O)Cc2ccccc2)cc1,.,26.4%,.,.,?
O=C(NC(=S)Nc1ccc(S(=O)(=O)Nc2nccs2)cc1)c1ccc(Br)o1,-4.4%,0.0%,-5.0%,2.5%,-26.4%
COc1cc(OC)c(NC(c2nnc(-c3ccccc3)o2)c2ccc(F)cc2Cl)cc1Cl (configuration not stated),?,.,-9.4%,12.4%,.
O=C(OCc1c(F)cccc1Cl)c1cnc(Cl)c(Cl)c1,.,-0.8%,.,.,-2.0%
O=C(Nc1ccc(NC(=O)c2sc3ccccc3c2Cl)cc1)c1ccco1,-2.4%,?,?,-3.3%,10.7%[10 µM]
CCCCCCCC1=Cc2ccccc2C(C(C(C)=O)C(=O)OC)N1C(=O)OC (configuration not stated),5.7%[11.6 µM],.,14.9%[11.5 µM],-9.8%[11.6 µM],.
COCCNC(=S)N/N=C(\C)c1ccccc1O,-5.4%,0.447µM*,-14.8%,1.0%,0.199µM*
COc1ccc(Cl)cc1NC(=S)N1CCN(S(C)(=O)=O)CC1,-2.4%,-5.4%,-2.3%,?,-1.9%
O=c1ccc2ccc(OCCOc3cccc(Cl)c3)cc2o1,.,-6.6%,.,.,42.1%
CCOC(=O)C1=NN(C(=O)c2ccccc2)C(O)(c2ccc(C)cc2)C1 (configuration not stated),-10.4%,28.2µM*,?,10.9%,10µM*
COc1ccc(/C=C/C(=O)c2ccc(O)cc2)cc1CN1CCOCC1,-13.7%,-1.9%,?,-6.7%,37.9%
CCOC(=O)c1ccc(NC(=S)NN2CCOCC2)cc1,-0.8%,?,-6.1%,9.6%,?
SMILES,Tau fluor cs,VP16 counter,Tau ThT inhib,Tau fibril FP,RORgamma inh
CCn1c(=S)[nH]c2nc3c(cc2c1=O)CCCC3,2.0%,?,-8.0%,6.1%,1.58µM*
Cc1ccc(-c2cc(C(=O)Nc3c(C(=O)c4ccc(C)c(F)c4)oc4ccccc34)no2)cc1,-6.0%,.,2.7%,-10.9%,.
C/C(=N\NC(=O)c1cccc(S(=O)(=O)N2CCCC2)c1)c1cccs1,2.2%,?,4.5%,7.2%,12.6µM*
COc1ccc(NCc2cc3ccccc3[nH]c2=O)cc1,-13.7%,-0.9%,?,-1.9%,22.6%
CCOc1ccc(/C=N/NC(=O)CC(=O)NCc2ccccc2)cc1,-7.1%,-19.1%,-4.5%,-3.8%,-2.0%
O=S(=O)(c1ccccc1)N1CCN(C2CCCCCCC2)CC1,-4.9%,-2.8%,1.8%,1.0%,12.6µM*
c1ccc2[nH]c(CSc3nc4ccccc4s3)nc2c1,-23.7%,?,?,3.4%,20µM*
CC1=C(C(=O)OCc2ccccc2)C(c2ccccc2)NC(=O)N1CCCCCC(=O)O (configuration not stated),-6.5%,21.0%,-13.6%,-3.3%,43.9%
COc1ccccc1Cn1c(=S)[nH]c2cc(C(=O)NC(C)C)ccc2c1=O,.,-9.9%,.,.,0.2%
O=[N+]([O-])c1ccccc1N/N=C/c1cc2ccccc2nc1Cl,-28.9%,-1.6%,2.24µM*,6.2%,2.4%
CN(C)c1ccc(C(=S)NC2CCCCC2)cc1,-16.2%,2.7%,?,-0.9%,8.91µM*
C[C@@H](NC(=O)/C(C#N)=C/c1ccc(O)c(O)c1)c1ccccc1,?,?,?,4.3%,?
O=C(O)c1ccc(CNC(=S)Nc2ccccc2)cc1,7.9%,-3.9%,6.1%,0.0%,-5.7%
COc1cc(C2Nc3cc(C)c(C)cc3NC3=C2C(=O)CC(C)(C)C3)ccc1OC(C)=O (configuration not stated),.,7.8%,.,.,6.8%
COc1ccc(Cl)cc1-c1ccc(C(=O)O)s1,-2.7%[81.3 µM],-15.4%[96.6 µM],-12.2%[81.4 µM],6.2%[81.3 µM],-21.5%[96.6 µM]
COc1ccc(O)c(C(=O)CC(=O)c2ccccc2C)c1,-12.3%,0.708µM*,-8.0%,-0.7%,20.4%
O=C(NC(=S)Nc1ccccc1N1CCCCC1)c1ccc(F)cc1Cl,.,3.16µM*,.,.,4.47µM*
Cc1cc(Sc2nnc(N)s2)c2ccccc2n1,1.7%,11.2µM*,0.3%,-1.0%,7.94µM*
O=C(CCN1C(=O)/C(=C\c2ccccc2F)SC1=S)N1CCCCC1,.,-6.8%,.,.,?
O=C1OC(c2ccccc2)=C/C1=C/c1cccs1,?,9.7%,3.16µM*,?,7.4%
CCc1ccc(-c2cc(C(=O)Nn3cnnc3)c3ccccc3n2)cc1,-12.3%,0.631µM*,-8.3%,1.0%,0.891µM*
N#C/C(=N\Nc1cccc(C(F)(F)F)c1)C(=O)c1csc(-c2cccnc2)n1,-15.2%,6.2%,4.47µM*,9.8%,?
Oc1ccc(COCc2ccccc2)c2cccnc12,-26.9%,?,?,-9.0%,0.562µM*
CCOc1ccc(-c2cn(-c3ccccc3OC)c(=S)[nH]2)cc1,.,8.91µM*,.,.,3.55µM*
COc1cc(/C=N/Nc2nc3ccccc3[nH]2)ccc1O,?,-28.0%,5.01µM*,?,?
